Screening data deposited in PubChem by National Center for Advancing Translational Sciences (NCATS).
The list is not random: actives were taken first. Their share in the collection is about 7.6%.
BRCA1 expr act – activators of BRCA1 expression; MCF7-BRCA1-FFLuc reporter, luminescence, 48 h; response scale: scaled: vehicle 0%, 10 µM genistein 100%; Potency, µM (doses to about 46.1 µM), without a hit: at the highest dose activation, most hits filed as activators; 380,000 tested, 1.1% active; AID 624202; also: potency is read from the fitted curve at half-maximal effect; nearly all actives have a fitted effect of over 80% in size
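Quantitative HTS in MCF7 cells stably reporting BRCA1 expression via firefly luciferase. Compound treatment lasts 48 h at 37 °C in phenol-red free MEM. Activation is expressed relative to genistein at 10 microM and DMSO.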
p53 reactivator – restores transcriptional activity of mutant p53. H1299 p53-A138V BP100-luciferase reporter, luminescence, 24 h. Potency, µM (titrated, usually from 92.2 µM), for inactives: at the highest dose activity change, positive = activation, most hits filed as activators. 320,000 tested, 0.063% active; also: potency is read from the fitted curve at half-maximal effect; % of control where 0% means no effect; nearly all actives have a fitted effect of over 45% in size
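H1299 (p53-null), stable ts p53-A138V + BP100-Luc; 1000 cells/well, Opti-MEM/10% FBS; cpd 4 pt, 1:5; 24 h, 37 deg C, 5% CO2; detection reagent 10 min RT; luminescence.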
Gal4-VP16 FLuc – Gal4-VP16 reporter inhibition counter-screen; Drosophila S2 Gal4-VP16 UAS-luciferase, luminescence, 20 h; Potency, µM (highest dose often 53.6 µM), without a hit: top-dose activity, negative = inhibition, usual class: inhibitors; 310,000 tested, 3.5% active;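 also: Gal4-VP16 expression switched on by copper sulfate through the metallothionein promoter; potency is read from the fitted curve at half-maximal effect; % is scaled to controls: 0 for no effect and ±100 for the full control effect; nearly all actives have a fitted effect of over 50% in size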
ELG1 DNA repair – ELG1-dependent DNA repair inhibition | Potency, µM (highest dose often 46.1 µM), for inactives: at the highest dose activity change, negative = inhibition, most hits filed as inhibitors | 330,000 tested, 2.3% active | HEK293T ELG1-luciferase reporter, luminescence, 16 h; DNA damage induced by 5-fluorouridine; also: potency is read from the fitted curve at half-maximal effect; % is scaled to controls: 0 for no effect and ±100 for the full control effect; nearly all actives have a fitted effect of over 55% in size
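Overnight (16 hr) co-exposure of 2,000 cells/well to 5-fluorouridine and compound at 37 °C preceded detection. Luciferase was quantified via ONE-Glo luminescence; loss of signal denotes inhibition.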
Giardia kill – Giardia lamblia killing; Giardia lamblia trophozoite viability; activity change, % at 7.66 µM, hits read low; 340,000 tested, 0.15% active; AID 540267; in the data active = activity change below about -80%; inconclusive = between about -30% and that limit;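 also: parasites exposed to compound for two days anaerobically before the ATP read; % is scaled to controls: 0 for no effect and ±100 for the full control effect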
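Luminescence from cellular ATP indicates surviving trophozoites (100 cells/well) following 48 hrs anaerobic compound treatment at 37 deg C; signal develops 15-30 min at room temperature.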
RORgamma inh – ROR gamma (mouse) transcription inhibition. Potency, µM (doses to about 53.6 µM), for inactives: top-dose activity change, negative = inhibition, usual class: inhibitors. 310,000 tested, 5.4% active. P51450. Drosophila S2 Gal4-RORgamma UAS-luciferase reporter, 20 h; also: potency is read from the fitted curve at half-maximal effect; % is scaled to controls: 0 for no effect and ±100 for the full control effect; nearly all actives have a fitted effect of over 60% in size
Target sequence (P51450 whole entry, looked up, the tested form may be a part): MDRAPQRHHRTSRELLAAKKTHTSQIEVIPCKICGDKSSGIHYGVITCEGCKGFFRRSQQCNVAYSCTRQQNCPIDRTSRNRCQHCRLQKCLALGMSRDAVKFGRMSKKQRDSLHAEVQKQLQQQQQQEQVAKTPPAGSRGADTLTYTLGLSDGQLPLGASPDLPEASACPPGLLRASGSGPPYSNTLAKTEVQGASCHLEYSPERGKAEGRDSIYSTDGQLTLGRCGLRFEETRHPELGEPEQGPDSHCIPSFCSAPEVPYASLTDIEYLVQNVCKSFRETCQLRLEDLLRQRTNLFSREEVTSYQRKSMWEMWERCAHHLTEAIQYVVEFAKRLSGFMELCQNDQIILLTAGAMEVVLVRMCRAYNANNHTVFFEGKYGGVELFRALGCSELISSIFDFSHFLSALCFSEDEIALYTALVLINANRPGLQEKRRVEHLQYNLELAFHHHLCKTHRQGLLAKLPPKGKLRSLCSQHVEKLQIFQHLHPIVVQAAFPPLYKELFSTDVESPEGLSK
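Luciferase reporter read in Schneider cells carrying Gal4-RORγ (mouse) and UAS-Photinus luciferase; cells given compound 1 h before 700 uM copper sulfate induction, then incubated 20 h at ambient temperature.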
* marks the source's active call; other numbers are inactive results; ? = inconclusive; / = not tested or not shown. Unless noted, calls follow the shape of the dose curve; as a rule, active = well fitted curve in the direction sought with a large enough effect; inconclusive = small, poorly fitted or top-dose-only effect, or another doubt; inactive = no such curve, though single readings can be large; an effect the other way counts as inactive or inconclusive.

SMILES	BRCA1 expr act	p53 reactivator	Gal4-VP16 FLuc	ELG1 DNA repair	Giardia kill	RORgamma inh
Cc1ccc(-c2nc(-c3ccccc3)no2)c(Cl)c1	-47.9%	13.8%	7.08µM*	?	?	10µM*
Cn1nc(C(C)(C)C)cc1C(=O)NNC(=O)c1ccc(C(F)(F)F)cc1	-14.4%	-3.4%	?	7.3µM*	11.0	-9.9%
S=c1[nH]nc(C2CCCCC2)n1/N=C/c1cccs1	-20.8%	-7.6%	?	-1.6%	-22.2	14.1µM*
CCC1(C)Cc2c(sc3nc(SCC(=O)c4ccccc4)[nH]c(=O)c23)CO1 (centres undefined)	-26.1%	5.1%	-12.4%	?	7.5	20.5%
S=C(NCCCN1CCOCC1)N1CCN(c2nc(-c3ccc(Cl)cc3)cs2)CC1	-66.9%	0.6%	4.8%	9.9%	-2.5	-16.1%
O=C(Nc1ccccc1C(=O)Nc1nnc(C(F)(F)F)s1)c1ccccc1	-65.9%	10.3%	5.01µM*	4.61µM*	-18.7	4.47µM*
CCCc1cc(=O)[nH]c(SCC)n1	2.5%	0.7%	-1.0%	9.3%	9.9	12.0%
COc1ccc2nc(NC(=O)C3CCN(S(=O)(=O)c4cccc5nsnc45)CC3)sc2c1	-55.9%	-1.1%	4.5%	?	0.3	?
CCc1ccc(Nc2nnc(SCC(=O)N(C)CC(=O)Nc3ccccc3CC)s2)cc1	-15.2%	?	-37.3%	18.4µM*	-8.7	38.8%
O=C1c2ccccc2CN1CCNC(=S)NC1CCCCC1	67.3%	5.6%	-25.0%	?	1.9	17.8µM*
Cn1cccc1C(=O)NC1CCCCCC1	10µM*	7.08µM*	/	?	-15.2	/
COC(=O)c1cc(NC(=O)CCc2c(C)nc3nc(C)nn3c2C)cc(C(=O)OC)c1	0.4%	/	/	/	/	/
CCOc1ccccc1C=NNC(=O)CCCCC(=O)NN=Cc1ccccc1OCC	-24.7%	/	/	/	-1.6	/
CCOC(=O)N1CCN(C(=O)c2c(-c3ccccc3Cl)noc2C)CC1	-5.7%	4.4%	1.5%	8.4%	15.2	17.0%
O=C(Nc1ccc(CN2CCOCC2)cc1)c1ccccc1F	70.4%	?	11.2µM*	?	-20.1	0.631µM*
Cc1ccc(C)c(N2CCN(C(=O)CN3C(=S)NC(C)(C)CC3C)CC2)c1 (centres undefined)	-24.2%	-5.0%	?	?	-6.0	7.94µM*
COC(=O)c1ccccc1NC(=O)COC(C)=O	-19.7%	8.8%	-4.8%	?	28.4	-27.3%
Cn1cc(CN2CCC(C(=O)Nc3cccc(-c4cscn4)c3)CC2)cn1	0.6%	6.4%	-5.8%	0.8%	5.8	-41.5%
CCOC(=O)c1c(NC(=S)Nc2ccc(C)cc2)sc2c1CCC2	-5.7%	-1.9%	?	16.2%	-0.2	6.31µM*
Cc1onc(-c2c(Cl)cccc2Cl)c1C(=O)Nc1nccs1	-8.6%	-8.4%	?	23.1µM*	-1.9	10µM*
O=C(c1cccc(Cl)c1)N1CCN(c2ccccn2)CC1	-17.9%	-10.2%	-5.2%	7.4%	-2.8	-11.9%
O=C(Nc1ccc([N+](=O)[O-])cc1Cl)c1ccccc1O	-55.1%	/	/	/	-18.8	/
CC(=O)Nc1ccc(NS(=O)(=O)c2ccc(C)cc2)c([N+](=O)[O-])c1	15.7%	4.2%	-1.0%	-16.1%	-99.1*	6.6%
COc1ccc2cc(C)c3nnc(SCC(=O)Nc4nc(-c5ccc(F)cc5)cs4)n3c2c1	-5.3%	-9.0%	-3.4%	?	-13.2	17.0%
C[C@@H]1CN([C@H](C)CO)C(=O)CCCn2nncc2CO[C@@H]1CN(C)C(=O)Nc1ccc(N2CCN(C)CC2)cc1	16.3%	/	/	/	/	/
